Compound activity deposited in PubChem BioAssay by National Center for Advancing Translational Sciences (NCATS).
TDP1 cell CPT – DT40-hTDP1 cell growth loss with CPT; hit rate 12% among 420,000; chicken DT40 Tdp1-/-;hTDP1 cells + 20 nM CPT, ATP luminescence, 48 h; AID 686979; Potency, µM (series often up to 46.2 µM), for the others: top-dose activity change, negative = growth inhibition, usual class: inhibitors; also: nearly all actives have a fitted effect of over 55% in size
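Cell growth measured by CellTiter-Glo luminescence after a minimum 48 h, 37 C compound exposure with 20 nM CPT in Tdp1-knockout DT40 cells stably expressing hTDP1, seeded 400/well; qHTS titration format.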
VP16 counter – counter-screen for ROR gamma inhibitors: Gal4-VP16 reporter; Drosophila S2 Gal4-VP16 UAS-luciferase, luminescence, 20 h; Potency, µM (highest dose often 53.6 µM), for the others: top-dose activity, negative = inhibition, actives largely listed as inhibitors; hit rate 3.5% among 310,000; AID 2546;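 also: Gal4-VP16 expression switched on by copper sulfate through the metallothionein promoter; nearly all actives have a fitted effect of over 50% in size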
RORg inh – blocks mouse ROR gamma transcriptional activity. Potency, µM (series often up to 53.6 µM), for the others: top-dose activity change, negative = inhibition, hits mostly inhibitors. Drosophila S2 Gal4-RORgamma UAS-luciferase reporter, 20 h. hit rate 5.4% among 310,000; also: nearly all actives have a fitted effect of over 60% in size
Target sequence (P51450 whole entry, looked up, the tested form may be a part): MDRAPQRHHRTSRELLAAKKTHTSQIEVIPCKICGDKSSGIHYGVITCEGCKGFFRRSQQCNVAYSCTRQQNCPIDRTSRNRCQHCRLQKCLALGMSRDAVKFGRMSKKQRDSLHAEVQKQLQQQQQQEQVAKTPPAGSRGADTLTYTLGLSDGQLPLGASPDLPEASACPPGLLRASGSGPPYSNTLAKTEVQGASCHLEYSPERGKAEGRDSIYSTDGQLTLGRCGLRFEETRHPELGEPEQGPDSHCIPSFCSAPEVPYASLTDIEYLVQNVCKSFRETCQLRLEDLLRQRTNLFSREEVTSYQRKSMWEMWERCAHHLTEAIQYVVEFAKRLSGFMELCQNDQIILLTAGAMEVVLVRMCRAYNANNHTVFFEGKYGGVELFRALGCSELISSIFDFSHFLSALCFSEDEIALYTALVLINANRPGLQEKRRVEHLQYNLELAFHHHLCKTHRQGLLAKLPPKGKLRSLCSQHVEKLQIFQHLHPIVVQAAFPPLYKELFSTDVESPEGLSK
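Stably transfected Drosophila Schneider cells are the test system, with ROR gamma fused to Gal4 and luciferase under UAS control; luminescence is read after 20 hr of 700 uM copper sulfate induction at ambient temperature.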
TDP1 block – inhibitors of human tyrosyl-DNA phosphodiesterase TDP1. recombinant TDP1, AlphaScreen DNA substrate cleavage. Potency, µM (highest dose often 130 µM), inactives show at the top dose activity change, negative = inhibition, hits mostly inhibitors. hit rate 0.28% among 350,000; also: nearly all actives have a fitted effect of over 40% in size
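Signal: AlphaScreen proximity between streptavidin donor and anti-FITC acceptor beads on intact substrate. Reaction: Tdp1 1 nM, substrate 15 nM final, 5 min RT after 15 min compound preincubation.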
TDP1 cell noCPT – qHTS for Inhibitors of human tyrosyl-DNA phosphodiesterase 1 (TDP1): qHTS in cells in absence of CPT; DT40 Tdp1-/- hTDP1 cells, no CPT, ATP luminescence, 48 h; Potency, µM (titrated, usually from 46.2 µM), without a hit: at the highest dose activity change, negative = growth inhibition, actives largely listed as inhibitors; hit rate 15% among 420,000; AID 686978, 2013; also: nearly all actives have a fitted effect of over 55% in size
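Seeded 400 DT40-hTDP1 cells/well (vehicle DMSO, no 20 nM CPT); pinned compounds; ≥48 hr at 37 °C; CellTiter-Glo luminescence as viability measure.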
The depositor's hits bear a star; ? = inconclusive; nt = not tested or not shown; [ ] = remark or other dose. A selection: hits, their analogues and other compounds. The true share with any hit is near 19%. Calls follow the shape of the dose curve; as a rule, active = well fitted curve in the direction sought with a large enough effect; inconclusive = small, poorly fitted or top-dose-only effect, or another doubt; inactive = no such curve, though single readings can be large; an effect the other way counts as inactive or inconclusive. % is scaled to controls: 0 for no effect and ±100 for the full control effect; potency is read from the fitted curve at half-maximal effect.

SMILES	TDP1 cell CPT	VP16 counter	RORg inh	TDP1 block	TDP1 cell noCPT
Cc1ccccc1C(=O)N1CCN(c2ccc(NC(=O)CSc3ccc(Cl)cc3)cc2)CC1	16.4µM*	?	?	5.3%	10.3µM*
COc1cccc(NC(=O)CN(C)C(=O)c2ccccn2)c1	16.1%	nt	nt	-0.4%	7.5%
Cc1ccc(Nc2c(-c3ccc(C)cc3)nc3ccc(C)cn23)cc1	?	nt	nt	0.0%	?
CC(C)(C)c1ccc(SC2=C[C@@]3(O)CC[C@@H](O)[C@@](Sc4ccc(C(C)(C)C)cc4)(C2=O)[C@H]3O)cc1	4.61µM*	nt	nt	nt	3.26µM*
COCC(C)N1CCC(n2nccc2NC(=O)c2ccccc2Cl)CC1 (centres undefined)	-1.4%	nt	nt	nt	0.0%
CC(C)(O)CCc1c(-c2ccc(O)cc2O)oc2c3c(cc(O)c2c1=O)OC(C)(C)C=C3	11.6µM*	nt	nt	nt	16.4µM*
Cc1cc(C)cc(NC(=S)/C(=C(\[O-])c2ccc(Cl)cc2Cl)[n+]2ccccc2)c1	?	9.4%	2.0%	4.8%	-26.1%
COC(=O)C1=C(C(=O)OC)[C@@H]2N(Cc3ccccc3)c3ccccc3[C@@]23C[C@@H](C(=O)OC)N(S(=O)(=O)c2c(C)noc2C)C3=N1	nt	nt	nt	9.1%[21 µM]	nt
O=C(N/N=C/C=C/c1ccccc1[N+](=O)[O-])c1cc(-c2ccccc2)n[nH]1	16.4µM*	14.1µM*	7.08µM*	-2.6%	14.6µM*
COc1ccc(CNC(=O)C2CCN(S(=O)(=O)c3cccc4nsnc34)CC2)cc1	-15.4%	-5.3%	4.0%	-0.3%	?
CCOC(=O)c1sc(NC(=O)c2c(CC)noc2C)nc1C	3.8%	nt	nt	-0.3%	-10.7%
COc1ccc(NC(=O)c2c3c(nc4ccccc24)CCN(Cc2ccccc2)C3)c(OC)c1	16.4µM*	9.6%	2.9%	7.7%	?
CCOC(=O)c1cnc2ccc(C)cn2c1=O	-16.2%	-12.3%	-0.8%	2.7%	-8.0%
COc1ccc(N(CC(=O)Nc2ccc(C)c(F)c2)S(=O)(=O)c2c(C)noc2C)cc1	?	4.3%	13.6%	0.5%	-2.2%
COc1cccc(N2CCN(C(=O)C3CCCN(S(=O)(=O)c4cccc5nsnc45)C3)CC2)c1 (centres undefined)	9.2µM*	nt	nt	2.3%	9.2µM*
COc1ccc(C(=O)NC(=S)Nc2ccc(CN3CCOCC3)cc2)cc1Br	?	17.8µM*	7.08µM*	10.3%	10.3µM*
Cc1ccc(S(=O)(=O)N2CCN(c3nc(C#N)nc4ccccc34)CC2)cc1	nt	nt	nt	-1.3%	nt
Cc1ncsc1CCC(=O)N1CCCC(c2nc(-c3ccncc3)ncc2-c2ccccc2)C1 (centres undefined)	8.6%[9.04 µM]	nt	nt	nt	20.6µM*
O=C(/C=C/c1ccco1)NC(=S)Nc1nc(-c2ccc(Cl)cc2)cs1	5.17µM*	?	14.1µM*	5.5%	4.61µM*
COc1ccc(C2=NOC(Cn3nc(-c4ccccc4)cc3C(=O)NCc3ccco3)C2)cc1 (centres undefined)	?	nt	nt	0.9%	-0.2%
CCN(CC(=O)Nc1ccc(NC(C)=O)cc1)C(=O)CC1OC(=O)c2ccccc21 (centres undefined)	-1.1%	nt	nt	-0.1%	1.7%
C=CCOC(=O)C1=C[C@@H](c2ccc(Br)cc2)C[C@@H](OCCCCO)O1	-4.8%	nt	nt	nt	-22.4%
NS(=O)(=O)c1cc(-c2nn[nH]n2)c(NCc2cccs2)cc1Cl	4.9%	-1.4%	-0.4%	nt	-25.0%
COc1ccc([C@@H]2CC=C(C(=O)O)[C@H](c3ccc(Cl)cc3)N2S(=O)(=O)c2ccc(Cl)cc2)cc1	?	nt	nt	3.9%	-2.4%
CC1CCCC(NC(=S)NC(=O)c2cncc(Br)c2)C1C (centres undefined)	-4.7%	5.62µM*	2.82µM*	3.4%	-1.3%
SMILES	TDP1 cell CPT	VP16 counter	RORg inh	TDP1 block	TDP1 cell noCPT
COC(=O)c1ccccc1NC(=O)N1CCc2c(sc3c2CCCC3)C1c1ccc(F)cc1 (centres undefined)	-27.4%	nt	nt	6.2%	-28.5%
COc1ccc(CN2CC[C@H]3C=CC[C@@H](C(=O)NCCc4ccccc4)[C@H]3C2=O)cc1OC	14.1µM*	nt	nt	nt	?
CCOc1ccc(-c2c(C(=O)N/N=C/c3ccc(C)o3)nnn2-c2nonc2N)cc1	-1.7%	10µM*	5.62µM*	-1.7%	-2.2%
Cc1ccc2nc(NCC(=O)NN)nc(-c3ccccc3)c2c1	?	3.1%	1.5%	2.5%	-7.6%
COc1ccc(CCNc2oc(COc3ccc(Br)cc3)nc2C#N)cc1OC	18.4µM*	-27.6%	7.9%	9.8%	20.6µM*
N#Cc1nc(COc2ccc(Br)cc2)oc1N1CCCC1	?	11.2%	?	11.0%	?
O=C(Nc1ccc(-c2nc3ccccc3o2)c(O)c1)c1cc(-n2cnnc2)ccc1Cl	25.9µM*	?	8.91µM*	-9.1%	?
OC[C@H]1O[C@@H](c2nc(-c3cccc4ccccc34)no2)[C@H](O)[C@@H]1O	?	nt	nt	nt	14.6µM*
COc1ccc(OC)c(NC(=O)CSc2nnnn2-c2ccccc2F)c1	-13.2%	-0.4%	16.0%	0.0%	?
O=C(COc1ccc(Cl)cc1Cl)Nc1ccc(C(=O)Nc2ccccc2C(=O)O)cc1	17.4%	-0.3%	-1.0%	50.1µM*	4.3%
Cc1cccc(C)c1NC(=O)CN(C)CC(=O)Nc1ccc(F)c(Cl)c1	-16.4%	0.4%[10 µM]	26.8%	0.0%	?
O=C(Nn1cnc2ccccc2c1=O)C1CCCCC1	-4.2%	1.2%	12.2%	0.0%	-11.0%
CC(C(=O)NCc1ccccc1)n1ccc2cc(S(=O)(=O)N3CCCC3)ccc21 (centres undefined)	?	nt	nt	2.8%	18.4µM*
COc1cc2c(cc1OC)CN(C(=O)CCOc1ccccc1C)CC2	?	-2.4%	-1.9%	9.1%	20.6µM*
O=C(Nc1ccc(Cl)cn1)c1ccccc1SCc1ccccc1	-26.8%	-1.9%	?	-2.7%	-15.7%
CCOC(=O)Cc1cnc(NC(=O)Cn2nnc(-c3ccc(OCC)cc3)n2)s1	7.5%	-0.2%	-22.1%	8.2%	-26.4%
Cc1cccc(OCCCC(=O)NNC(=O)c2ccncc2)c1	-17.3%	nt	nt	-5.6%	-15.1%
O=C(c1ccco1)N1CCN(Cc2cccc3ccccc23)CC1	8.2µM*	6.8%	25.2%	4.1%[0.0935 µM]	?
CC1=NN(c2ccccc2)C(=O)C1C=Nc1ccccc1O (centres undefined)	?	4.47µM*	2µM*	10.6%	18.4µM*
O=C(Nc1ccc(Oc2ccccc2)cc1)c1ccc(F)c(S(=O)(=O)N2CCN(c3ccccc3F)CC2)c1	5.8µM*	nt	nt	7.8%	4.61µM*
Cc1cc(NC(=O)Cc2ccccc2)c2ccccc2n1	5.17µM*	3.16µM*	?	2.6%	2.59µM*
Cc1cc(C)nc(Nc2ccc(C)c([N+](=O)[O-])c2)n1	18.1%	9.6%	?	2.5%	-22.6%
COc1ccccc1-c1cnc(C(O)c2cc(C)ccc2C)[nH]1 (centres undefined)	25.9µM*	nt	nt	nt	?
NC(=O)CC[C@@H]1NC(=O)[C@H](CO)NC(=O)c2cc([N+](=O)[O-])cc(I)c2NCCC[C@@H](C(N)=O)NC(=O)[C@H](Cc2ccc(O)cc2)NC1=O	-0.3%	13.8%	-1.6%	5.3%	3.6%
